We go through 53 compounds from PubChem BioAssay (Tox21).

Experiment [1] can be described thus: cAMP Responsive Elements (CRE) small molecule antagonists, cell-based qHTS assay: qHTS cell viability counter screen (AID 2060913). Further: nearly all actives have a fitted effect of over 40% in size. In a few lines:
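Steps: cells plated and held 18 hrs at 37 C/5% CO2; compounds and NKH477 (0.25 uM final) added; 3 hrs incubation; reporter substrate read; CellTiter-Glo added to measure cytotoxicity by luminescence.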

Experiment [2] is described as follows: cAMP Responsive Elements (CRE) small molecule agonists, cell-based qHTS assay: qHTS cell viability counter screen (AID 2060914). Further: nearly all actives have a fitted effect of over 50% in size. Further: potency means the concentration at half of the fitted maximal effect. A digest of the protocol:
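Luminescence read-out (CellTiter-Glo, 30 min RT) of ATP-based viability in CRE-bla HEK 293T cells, run in the same wells as the β-lactamase reporter assay after 3 h compound treatment at 37 °C.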

Records with an inconclusive call do not appear. A number with no mark means an inactive call. The source made the active and inactive calls. The call rests on the fitted dose curve; in most records, active means well fitted cell-killing curve with a large enough effect in the repeat runs; inconclusive means weak or mixed curves, or effect the other way; inactive means flat fitted curve, though single readings scatter.
On the % scale 0 is the no-effect control and ±100 the full control effect.

Take `CO[Si](CCCOCC1CO1)(OC)OC` (stereo unspecified): the Potency result in experiment [1] and in experiment [2] was “inactive” each time.

Take `Cc1cc(O)c(C(C)C)cc1Cl`: the Potency result in experiment [1] and in experiment [2] was “inactive” each time.

For `CCc1cccc(N(C)C(N)=Nc2cccc3ccccc23)c1`, the Potency result in experiment [1] and in experiment [2] was “inactive” throughout.

On to `N[C@H]1C(O)O[C@H](CO)[C@H](O)[C@@H]1O` (stereo partly specified), for which the Potency result in experiment [1] and in experiment [2] was “inactive” each time.

As for `C=O`, the Potency entry in experiment [1] and in experiment [2] was “inactive” in each case.

Consider `O=S(=O)(O)c1cc(Cl)c(Cl)cc1Cl`, for which the Potency entry in experiment [1] and in experiment [2] was “inactive” each time.

As to `O=S(=O)(O)c1ccc2c(N=Nc3ccc(S(=O)(=O)O)c4ccccc34)c(O)c(S(=O)(=O)O)cc2c1`, the viability change, negative = cytotoxic in experiment [1] is 7.11% [at 8.39 µM]. Moreover, the activity change, negative = cytotoxicity in experiment [2] is 0.372% [at 8.39 µM].

For the compound `CCOC(=O)c1ccc(OCCN2C[C@H](O)[C@@H](O)[C@H](O)[C@H]2CO)cc1`, the Potency entry in experiment [1] and in experiment [2] was “inactive” throughout.

For the compound `O=S1(=O)OC(c2ccc(O)cc2)(c2ccc(O)cc2)c2ccccc21`, the Potency entry in experiment [1] and in experiment [2] was “inactive” in each case.

`CCN(CC)c1ccc2c(C)cc(=O)oc2c1`: the Potency result in experiment [1] and in experiment [2] was “inactive” in each case.

On to `CCN(CC)C(=O)c1cccc(C)c1`, for which the Potency entry in experiment [1] and in experiment [2] was “inactive” throughout.

With `O=C(O)CCC(=O)c1ccc(-c2ccccc2)cc1`, the Potency entry in experiment [1] and in experiment [2] was “inactive” each time.

Turning to `O=S(=O)(O)C(F)(F)F`, the Potency result in experiment [1] and in experiment [2] was “inactive” each time.

Consider `C=CCc1cc(S(=O)(=O)c2ccc(O)c(CC=C)c2)ccc1O`, for which the Potency entry in experiment [1] and in experiment [2] was “inactive” throughout.

`CC(C)(C)CCCCCCOC(=O)c1ccccc1C(=O)OCCCCCCC(C)(C)C`: the Potency entry in experiment [1] and in experiment [2] was “inactive” in each case.

Take `CC(N)CN` (stereo unspecified): the Potency entry in experiment [1] and in experiment [2] was “inactive” throughout.

`COC(=O)c1ccccc1C(=O)c1ccc(OCCN2CCCCC2)cc1`: the Potency result in experiment [1] and in experiment [2] was “inactive” in each case.

With `CC(C)OC(=O)c1ccccc1`, the Potency entry in experiment [1] and in experiment [2] was “inactive” throughout.

Regarding `CC(=O)/C(C)=C/C1C(C)=CCCC1(C)C` (stereo unspecified), the Potency entry in experiment [1] and in experiment [2] was “inactive” throughout.

In the case of `CCCCCCCCCC(=O)OC`, the Potency entry in experiment [1] and in experiment [2] was “inactive” throughout.

For the compound `O=C1NC(=O)C(c2ccccc2)(c2ccccc2)N1`, the Potency entry in experiment [1] and in experiment [2] was “inactive” throughout.

`CO[C@@]1(NC(=O)Cc2cccs2)C(=O)N2C(C(=O)O)=C(COC(N)=O)CS[C@@H]21`: the Potency result in experiment [1] and in experiment [2] was “inactive” each time.

For the compound `CCOC(=O)CCC(=O)OCC`, the Potency result in experiment [1] and in experiment [2] was “inactive” each time.

As to `CC(O)C#CC(C)O` (stereo unspecified), the Potency result in experiment [1] and in experiment [2] was “inactive” each time.

`CC1=C(C=O)C(C)(C)CC=C1`: the Potency entry in experiment [1] and in experiment [2] was “inactive” each time.

Take `CCN(CC)C(=O)N1CCN(C)CC1`: the Potency result in experiment [1] and in experiment [2] was “inactive” in each case.

Take `Nc1cnn([C@@H]2O[C@H](CO)[C@@H](O)[C@H]2O)c(=O)n1`: in experiment [1], the Potency entry was “inactive”. The Potency in experiment [2] is 970 nM (active).

As for `c1ccc(SSc2ccccc2)cc1`, the Potency result in experiment [1] and in experiment [2] was “inactive” throughout.

Take `CC(=O)CC(=O)Nc1ccc(S(=O)(=O)O)cc1`: the Potency entry in experiment [1] and in experiment [2] was “inactive” throughout.

As to `CN(C)CCOc1ccccc1Cc1ccccc1`, the Potency result in experiment [1] and in experiment [2] was “inactive” each time.

For `CC(C)c1ccc2ncccc2c1`, the Potency entry in experiment [1] and in experiment [2] was “inactive” in each case.

Take `CCc1c(C(=O)O)c(=O)cnn1-c1ccc(Cl)cc1`: the Potency entry in experiment [1] and in experiment [2] was “inactive” throughout.

In the case of `C/C=C1/C(=O)C[C@H]2[C@@H]3CCC4=CC(=O)CC[C@]4(C)[C@H]3CC[C@]12C`, the Potency result in experiment [1] and in experiment [2] was “inactive” each time.

Consider `CC(C)C(=O)O`, for which the Potency result in experiment [1] and in experiment [2] was “inactive” each time.

Regarding `CCCCCCCCCCCCC(=O)O`, the Potency result in experiment [1] and in experiment [2] was “inactive” each time.

Consider `CCO[Si](C)(CCCOCC1CO1)OCC` (stereo unspecified), for which the Potency entry in experiment [1] and in experiment [2] was “inactive” in each case.

For the compound `OC[C@H]1O[C@H](O[C@H]2O[C@H](CO)[C@@H](O)[C@H](O)[C@H]2O)[C@H](O)[C@@H](O)[C@@H]1O`, the Potency entry in experiment [1] and in experiment [2] was “inactive” throughout.

Take `CCc1ccc(CC)cc1`: the Potency result in experiment [1] and in experiment [2] was “inactive” throughout.

As for `C#CC(C)(O)CC(C)C` (stereo unspecified), the Potency result in experiment [1] and in experiment [2] was “inactive” in each case.

Regarding `Nc1cccc(C(F)(F)F)c1`, the Potency entry in experiment [1] and in experiment [2] was “inactive” throughout.

Regarding `CN1CCC[C@H]1c1cccnc1`, the Potency result in experiment [1] and in experiment [2] was “inactive” throughout.

`O=C1CC2CC1C1CCCC21` (stereo unspecified): the Potency entry in experiment [1] and in experiment [2] was “inactive” each time.

For the compound `CCCCCCCCCCCC[N+](C)(C)CCCS(=O)(=O)[O-]`, the Potency result in experiment [1] and in experiment [2] was “inactive” throughout.

Turning to `Oc1cccc2[nH]ccc12`, the Potency entry in experiment [1] and in experiment [2] was “inactive” in each case.

`C[C@H]1O[C@@H](n2cc(F)c(=O)[nH]c2=O)[C@H](O)[C@@H]1O`: the Potency result in experiment [1] and in experiment [2] was “inactive” each time.

Regarding `Cc1ccc(C(=O)c2cc(O)c(O)c([N+](=O)[O-])c2)cc1`, the Potency result in experiment [1] and in experiment [2] was “inactive” in each case.

As for `COc1cc(Nc2c(C#N)cnc3cc(OCCCN4CCN(C)CC4)c(OC)cc23)c(Cl)cc1Cl`, the Potency entry in experiment [1] and in experiment [2] was “inactive” in each case.

In the case of `Oc1ccc(Cl)c2cccnc12`, the Potency entry in experiment [1] and in experiment [2] was “inactive” in each case.

Consider `CN1C[C@H]2c3ccccc3Oc3ccc(Cl)cc3[C@@H]2C1`, for which the Potency result in experiment [1] and in experiment [2] was “inactive” each time.

With `CCCCCCCC(=O)OCC`, the Potency entry in experiment [1] and in experiment [2] was “inactive” each time.

On to `COc1cc(NC(C)CCCN)c2ncccc2c1` (stereo unspecified), for which the Potency result in experiment [1] and in experiment [2] was “inactive” in each case.

For `OCC1CCC(CO)CC1` (stereo unspecified), the Potency entry in experiment [1] and in experiment [2] was “inactive” throughout.

`CCN(CCC#N)c1ccccc1`: the Potency result in experiment [1] and in experiment [2] was “inactive” in each case.
